Test results from PubChem BioAssay AID1159580 (chemical genetic matrix, 2015).
About 2,000 (36%) of roughly 5,500 compounds were called active. About 18% were inconclusive and are not listed. No stated cut-off is given here; in the data, active means normalized growth mostly below about 0.91 (no sharp cut-off); inconclusive means no clear call, values can overlap the other calls; inactive means mostly above about 0.92. The list shows a part of the results.

Experiment: chemical genetic growth profiling, strain panel (AID 1159580);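 further: tested at 20 µM; growth read once vehicle control cultures reached saturation at 30 °C; 1 = growth at the plate median or of vehicle wells; lower values mean less growth of the strain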
Conditions: growth OD
[1] = S. cerevisiae deletion strains, locus YAL013W, strain DEP1, hits give low values
[2] = S. cerevisiae deletion strains, locus YBR229C, strain ROT2, hits give low values
[3] = S. cerevisiae deletion strains, locus YDL101C, strain DUN1, hits give low values
[4] = S. cerevisiae deletion strains, locus YDR150W, strain NUM1, hits give low values
[5] = S. cerevisiae deletion strains, locus YEL061C, strain CIN8, hits give low values
[6] = S. cerevisiae deletion strains, locus YGR078C, strain PAC10, hits give low values
[7] = S. cerevisiae deletion strains, locus YHR030C, strain SLT2, hits give low values
[8] = S. cerevisiae deletion strains, locus YHR087W, strain rtc3, hits give low values
[9] = S. cerevisiae deletion strains, locus YJL187C, strain SWE1, hits give low values
[10] = S. cerevisiae deletion strains, locus YJR043C, strain POL32, hits give low values
[11] = S. cerevisiae deletion strains, locus YJR075W, strain HOC1, hits give low values
[12] = S. cerevisiae deletion strains, locus YKL190W, strain CNB1, hits give low values
[13] = S. cerevisiae deletion strains, locus YLR039C, strain RIC1, hits give low values
[14] = S. cerevisiae deletion strains, locus YLR058C, strain SHM2 (second series), hits give low values
[15] = S. cerevisiae deletion strains, locus YLR085C, strain ARP6, hits give low values
[16] = S. cerevisiae deletion strains, locus YLR262C, strain YPT6, hits give low values
[17] = S. cerevisiae deletion strains, locus YML094W, strain GIM5, hits give low values
[18] = S. cerevisiae deletion strains, locus YMR219W, strain ESC1, hits give low values
[19] = S. cerevisiae deletion strains, locus YMR263W, strain SAP30, hits give low values
[20] = S. cerevisiae deletion strains, locus YNL128W, strain TEP1, hits give low values
[21] = S. cerevisiae deletion strains, locus YNL153C, strain GIM3, hits give low values
[22] = S. cerevisiae deletion strains, locus YNL298W, strain CLA4 (second series), hits give low values
[23] = S. cerevisiae deletion strains, locus YNL322C, strain KRE1, hits give low values
[24] = S. cerevisiae deletion strains, locus YNR030W, strain Alg12, hits give low values
[25] = S. cerevisiae deletion strains, locus YPL055C, strain LGE1, hits give low values
[26] = S. cerevisiae deletion strains, locus YPL241C, strain CIN2, hits give low values
[27] = S. cerevisiae deletion strains, locus YPR135W, strain CTF4, hits give low values

Measured: normalized growth

Nc1ccccc1C(=O)NCCc1ccc(Cl)cc1
inactive: [1] 0.979 | [2] 0.949 | [3] 0.987 | S. cerevisiae deletion strains, locus YDL134C, strain PPH21, hits give low values 0.949 | [4] 0.916 | [5] 0.956 | [6] 0.97 | [7] 0.773 | [8] 0.927 | [10] 0.964 | [12] 0.947 | [13] 0.969 | [14] 0.961 | [15] 0.832 | [16] 0.908 | [17] 0.938 | [18] 0.962 | [19] 0.997 | [20] 0.993 | [21] 0.974 | [22] 0.939 | [23] 0.963 | [24] 0.942 | [25] 1.08 | [26] 0.902 | [27] 0.767
active: [9] 0.928 | [11] 0.888

COc1ccc(CCNC(=O)c2ccccc2Cl)cc1OC
inactive: [1] 0.993 | [2] 0.987 | [3] 1 | [4] 0.991 | [5] 0.968 | [6] 1 | S. cerevisiae deletion strains, locus YGR229C, strain SMI1, hits give low values 0.988 | [7] 1.01 | [8] 0.97 | [9] 0.984 | [10] 1 | [11] 0.994 | [12] 0.997 | [13] 1.03 | [14] 1 | [15] 0.973 | [16] 1.02 | [17] 0.993 | [18] 0.981 | [19] 0.993 | [20] 0.983 | [21] 0.988 | [22] 1.01 | [23] 1.01 | [24] 1.03 | [25] 0.976 | [26] 1.02 | [27] 1.06 | S. cerevisiae strains, strain wild type, hits give low values 1.01
